Among the data in PubChem BioAssay (NCATS) are outcome values, retold here.

Active and inactive are the calls of the source. Calls follow the shape of the dose curve; as a rule, active = well fitted inhibition curve with a large enough effect; inconclusive = small, poorly fitted or top-dose-only effect; inactive = no such curve, though single readings can be large or run the other way.

This experiment deals with Single-stranded DNA cytosine deaminase (Homo sapiens) (UniProt Q9GZX7). Briefly: Validation qHTS assay for inhibitors of Activation Induced Cytidine Deaminase (AID): AID signal (AID 1347429). To be noted: Recombinant AID, FRET ssDNA deamination with UDG, fluorescence; series mostly up to 115 µM. The essentials: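 Compounds (up to 114 uM final) are tested against AID plus UDG using DJC20/DJC23 FRET substrate. Reactions incubate 4 hr at room temperature, receive NaOH for 30 min, and are read at Ex 540/Em 590 nm.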
Single-stranded DNA cytosine deaminase (Homo sapiens), sequence (Q9GZX7 whole entry, looked up): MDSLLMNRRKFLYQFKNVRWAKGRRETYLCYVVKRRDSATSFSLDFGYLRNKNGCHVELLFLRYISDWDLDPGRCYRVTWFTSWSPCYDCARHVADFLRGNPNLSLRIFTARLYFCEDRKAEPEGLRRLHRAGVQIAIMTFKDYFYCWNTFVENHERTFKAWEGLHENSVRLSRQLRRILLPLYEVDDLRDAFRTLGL
(In general: Quantitative high-throughput screening tests each substance at several concentrations.)
Consider `O=c1ccc2ccc(O)c(O)c2o1`, for which the outcome was inactive.

As for `O=C1NC(=O)C(c2ccccc2[N+](=O)[O-])=C1Nc1ccc(O)c(Cl)c1`, the outcome was inactive.

On to `NC(=NCc1ccccc1)NC(=O)c1nc(Cl)c(N)nc1N`, for which the outcome was inactive.

Turning to `OC(CN1CCN(c2cccc(Cl)c2)CC1)C(c1ccccc1)c1ccccc1` (stereo not given), the outcome was inactive.

Take `CN(C)CCCC1(c2ccc(F)cc2)OCc2cc(C#N)ccc21` (stereo not given): the outcome was inactive.

As for `CC(C)c1ccc2c(c1)c(SC(C)(C)C)c(CC(C)(C)C(=O)O)n2Cc1ccc(Cl)cc1`, the outcome was inactive.

`NCCCCNCCCN`: the result was inactive.

On to `Cc1cccc(C#Cc2ccccc2)n1`, for which the result was inactive.

Consider `Nc1ccn([C@@H]2O[C@H](CO)[C@@H](O)C2O)c(=O)n1` (stereo not given in full), for which the outcome was inactive.

With `CCN(CC)C(=S)SSC(=S)N(CC)CC`, the result was inactive.

Turning to `Oc1ccc2ccccc2c1SSc1c(O)ccc2ccccc12`, the result was inactive.

As for `CC(=O)O[C@H]1C(=O)[C@@]2(C)C([C@H](OC(=O)c3ccccc3)[C@]3(O)C[C@H](OC(=O)[C@H](O)[C@@H](NC(=O)c4ccccc4)c4ccccc4)C(C)=C1C3(C)C)[C@]1(OC(C)=O)CO[C@@H]1C[C@@H]2O` (stereo not given in full), the outcome was inactive.

In the case of `C[C@H](Cc1ccc(O)c(O)c1)[C@@H](C)Cc1ccc(O)c(O)c1`, the result was inactive.

For the compound `O=C(CCc1ccc(O)cc1)c1c(O)cc(O)cc1O`, the outcome was inactive.

Regarding `CC1(C)C(=O)N(CCN2CCC(C(=O)c3ccc(F)cc3)CC2)c2ccccc21`, the result was inactive.
